Bioassay records deposited in PubChem BioAssay by several laboratories.
Shown are actives, neighbours in structure and some others; about 1.7% of the full set was active somewhere.
Vif inh: HIV Vif self-association inhibitors, primary screen, imaging, HEK293T, single point; actives 0.35% (n = 340,000); AID 602346, 2012; HEK293T cells, Vif self-association by quenched fluorescence, 24 h; inhibition, % at 7.49 µM; in the data active means inhibition above about 50%, passing the limit was not always enough; inconclusive means no clear call, values can overlap the other calls; inactive means below about 31%
Glyco luc inh: increase of ERlucT glycosylation luciferase signal, primary screen, N-linked glycosylation inhibitor project, D54 ERlucT cells, luminescence, set 2 | D54 ERlucT glycosylation luciferase reporter, 24 h; percent of 100 nM tunicamycin response | reporter increase, % at 12.5 µM | actives 0.23% (n = 360,000);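 active means mean luciferase reporter signal, scaled so untreated is 0 and the glycosylation-blocking control 100, at or above a set limit in every replicate; inconclusive means mean reaches the limit but not every replicate does; inactive means mean below the limit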;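 further: luciferase carries N-glycosylation sites so blocking glycosylation raises the light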
aDG glyco up: activators of alpha-DG glycosylation, primary screen, uHTS, Pro5-aDG cells, AlphaScreen; alpha-DG glycosylation AlphaScreen (IIH6); 0% Pro5, 100% B10-LARGE cell signal; activation, % at 10 µM; actives 0.22% (n = 360,000); AID 624168, 2012;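 active means activation of at least 8% versus controls, or a plate z-score of at least 8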;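 further: Pro5 are CHO cells carrying HIG-tagged alpha-DG that lacks glycosylation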
ARNT-TACC3 inh: disruptors of ARNT/TACC3 protein interaction, primary screen, biochemical, AlphaScreen, single concentration | Transforming acidic coiled-coil-containing protein 3 (Homo sapiens), Q9Y6A5 | AlphaScreen His-ARNT PAS-B/GST-TACC3 binding, luminescence; TACC3 fragment carries E629A point mutation | inhibition, % at 9.99 µM | actives 0.66% (n = 390,000);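 active means mean inhibition of replicates at least 50% and at least half of replicates each reaching 50%; inconclusive means half or more replicates reach 50% but mean below 50%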
H9c2 protect: cardioprotection against H2O2-induced cell death, primary screen, uHTS, H9c2 cells, ATPLite luminescence | H9c2 cardiomyocytes, H2O2 injury protection, 2 h | protection from H2O2 cell death, % at 20 µM | actives 0.63% (n = 360,000);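 active means compounds giving at least 50% protection of heart cells from peroxide-induced death in the single-dose screen, raw or plate-pattern-corrected value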
Large screens that a line does not name were inactive; ! = repeats disagree.

CC1=CC2OC3CC4OC(=O)C=CC=CC(=O)OCCC(C)C(O)C(=O)OCC2(CC1)C4(C)C31CO1 (stereo not given)	H9c2 protect 57
Cc1cccc(C)c1OC(=O)Cc1ccccc1	none
CCOC(=O)c1c(N)n(CCCOC(=O)c2ccco2)c2nc3ccccc3nc12	aDG glyco up 14
CN1CCN(Cc2nc3ccccc3c(=O)[nH]2)CC1	H9c2 protect 55 (no result: Vif inh)
Cc1sc2nc(COC(=O)Cc3ccccc3)[nH]c(=O)c2c1C	H9c2 protect 53
COC(=O)[C@@H]1[C@@H](CO)[C@@H]2Cn3c(ccc(-c4cncnc4)c3=O)[C@H]1N2S(=O)(=O)c1ccccc1C	none (no result: Vif inh, Glyco luc inh, aDG glyco up, H9c2 protect)
COC(=O)[C@H]1N[C@H]2c3ccc(C4=CCCC4)c(=O)n3C[C@H]2[C@@H]1CO	none (no result: Vif inh, Glyco luc inh, aDG glyco up, H9c2 protect)
O=C1NC(=O)N(Cc2ccccc2)C(=O)/C1=C\C=C\c1ccco1	Glyco luc inh inconclusive
CC1CCOC(=O)C=CC=CC(=O)OC2CC3OC4C5OC5(C)C(O)CC4(COC(=O)C1O)C2(C)C31CO1 (stereo not given)	none
CN1C(=O)/C(=C/C=C/c2ccco2)C(=O)NC1=S	Vif inh inconclusive
Cc1cccc(NP(=O)(Oc2ccccc2)Oc2ccccc2)c1C	none
O=C(Cc1ccncc1)N1CCCCN2[C@@H](CO)[C@@H](c3ccc(C#Cc4ccccc4F)cc3)[C@@H]2C1	none (no result: Vif inh, Glyco luc inh, aDG glyco up, H9c2 protect)
O=C(Cc1ccncc1)N1CCCCN2[C@@H](CO)[C@@H](c3ccc(C#CC4(O)CCCC4)cc3)[C@@H]2C1	none (no result: Vif inh, Glyco luc inh, aDG glyco up, H9c2 protect)
O=C1NC(=O)N(c2ccccc2)C(=O)/C1=C/C=C/c1ccco1	Glyco luc inh 29
COC(=O)[C@@H]1[C@@H](CO)[C@@H]2Cn3c(ccc(C4=CCCC4)c3=O)[C@H]1N2CC1CCCCC1	none (no result: Vif inh, Glyco luc inh, aDG glyco up, H9c2 protect)
CN(C)c1ccc(/C=C/C=C2/C(=O)NC(=O)N(c3ccccc3)C2=O)cc1	none
O=C(Cc1ccccn1)N1CCCCN2[C@@H](CO)[C@H](c3ccc(C#Cc4ccccc4)cc3)[C@@H]2C1	none (no result: Vif inh, Glyco luc inh, aDG glyco up, H9c2 protect)
Cc1cccc(-n2c(O)c(/C=N/Nc3nc4c(c(=O)n(C)c(=O)n4C)n3C)c(=O)[nH]c2=S)c1	ARNT-TACC3 inh 72
COc1cc(C2c3cc4c(c(O)c3CC3COC(=O)C32)OCO4)cc(OC)c1OC (stereo not given)	none
CCN1[C@@H]2c3ccc(-c4cccc(C(=O)N(C)C)c4)c(=O)n3C[C@H]1[C@H](CO)[C@H]2C(=O)OC	none (no result: Vif inh, Glyco luc inh, aDG glyco up, H9c2 protect)
COC(=O)C1=C(C(=O)OC)SC2(S1)C(C(=O)OC)=C(C(=O)OC)Sc1c2ssc1=O	ARNT-TACC3 inh 68
C=C1C(=O)O[C@@H]2C[C@@H](C)[C@@H]3C4OC4C(=O)[C@@]3(C)[C@@H](O)[C@H]12 (stereo not given in full)	Vif inh 41
CCN1CCN(c2nc3c(c(=O)[nH]2)CCCC3)CC1	H9c2 protect 62
CN1CC[C@@]2(C)c3cc(O)ccc3N(C)C2O1 (stereo not given in full)	ARNT-TACC3 inh 30
COC(=O)c1c(N)n(Cc2ccc(OC)cc2)c2nc3ccccc3nc12	ARNT-TACC3 inh 15
Cc1cc(C)nc(N2Cc3ccccc3C2=N)n1	Glyco luc inh 37
COCCOC(=O)c1c(N)n(Cc2ccco2)c2nc3ccccc3nc12	ARNT-TACC3 inh 62 (no result: Vif inh)
O=C(Cc1ccccn1)N1CCCCN2[C@H](C1)[C@@H](c1ccc(-c3ccccc3F)cc1)[C@@H]2CO	none (no result: Vif inh, Glyco luc inh, aDG glyco up, H9c2 protect)
CC1(C)CC(=O)C(C2(O)C(=O)NC(=O)NC2=O)=C(O)C1	ARNT-TACC3 inh 23
CN1CC[C@@]2(C)c3cc(O)ccc3N(C)[C@@H]12	ARNT-TACC3 inh 47!
Cc1cccc(N2C(=O)NC(=O)/C(=C\C=C\c3ccco3)C2=O)c1	Glyco luc inh 42
Cc1ccc(N2C(=O)NC(=O)/C(=C\C=C\c3ccco3)C2=O)cc1C	Glyco luc inh 47
O=C(O)[C@@H]1[C@@H](CO)[C@@H]2Cn3c(ccc(-c4cncnc4)c3=O)[C@H]1N2C(=O)NC1CCCC1	none (no result: Vif inh, Glyco luc inh, aDG glyco up, H9c2 protect)
O=C1NC(=O)N(Cc2ccco2)C(=O)/C1=C/C=C/c1ccco1	Glyco luc inh 36
COC(=O)[C@H]1[C@H](CO)[C@H]2Cn3c(ccc(-c4ccccc4)c3=O)[C@@H]1N2CC1CCCCC1	none (no result: Vif inh, Glyco luc inh, aDG glyco up, H9c2 protect)
CCOC(=O)c1ccc(N=Cc2c(O)n(-c3ccccc3F)c(=S)[nH]c2=O)cc1	none
O=c1[nH]c(CN2CCNCC2)nc2ccccc12	none
Cn1c(=O)c2c(nc(N/N=C/c3c(O)n(C4CCCCC4)c(=S)[nH]c3=O)n2C)n(C)c1=O	ARNT-TACC3 inh 52, H9c2 protect 68
COC(=O)[C@@H]1[C@@H](CO)[C@@H]2Cn3c(ccc(-c4cccc(F)c4)c3=O)[C@H]1N2Cc1ccncc1	none (no result: Vif inh, Glyco luc inh, aDG glyco up, H9c2 protect)
Cc1ccccc1-c1ccc([C@H]2[C@@H](CO)N3CCCCN(C(=O)Cc4ccccn4)C[C@@H]23)cc1	none (no result: Vif inh, Glyco luc inh, aDG glyco up, H9c2 protect)
COC(=O)C(O)(c1ccc(N=Cc2ccccc2O)c(C)c1)C(F)(F)F (stereo not given)	none
Cc1ccccc1NP(=O)(Oc1ccccc1F)Oc1ccccc1F	H9c2 protect 73
CCCC#Cc1ccc([C@@H]2[C@H]3CN(C(=O)Cc4ccccn4)CCCCN3[C@H]2CO)cc1	none (no result: Vif inh, Glyco luc inh, aDG glyco up, H9c2 protect)
Cc1ccccc1-n1c(O)c(/C=N/Nc2nc3c(c(=O)n(C)c(=O)n3C)n2C)c(=O)[nH]c1=S	ARNT-TACC3 inh 51
CC(C)(C)c1ccc(O)c(N=Cc2c(O)ccc3ccccc23)c1	H9c2 protect 51
CNc1ccc2nc3ccccc3[n+](C)c2c1	aDG glyco up 2.7, ARNT-TACC3 inh 68
CC(=O)NC1=C(N2CC2C)C(=O)C(NC(C)=O)=C(N2CC2C)C1=O (stereo not given)	ARNT-TACC3 inh 8.8
C/C=C/c1ccc([C@H]2[C@@H](CO)N3CCCCN(C(=O)Cc4ccncc4)C[C@@H]23)cc1	none (no result: Vif inh, Glyco luc inh, aDG glyco up, H9c2 protect)
Cc1cccc(S(=O)(=O)N2[C@@H]3Cn4c(ccc(-c5ccncc5)c4=O)[C@H]2[C@@H](C(=O)O)[C@@H]3CO)c1	none (no result: Vif inh, Glyco luc inh, aDG glyco up, H9c2 protect)
O=C(Cc1ccncc1)N1CCCCN2[C@H](C1)[C@@H](c1ccc(C#CC3(O)CCCC3)cc1)[C@@H]2CO	none (no result: Vif inh, Glyco luc inh, aDG glyco up, H9c2 protect)
CC(C)OC(=O)c1c(N)n(Cc2ccco2)c2nc3ccccc3nc12	none
COc1cc(C2c3cc4c(cc3CC3COC(=O)C32)OCO4)cc(OC)c1OC (stereo not given)	Vif inh 87
COc1ccc(/C=C2\C(=O)NC(=S)N(C)C2=O)cc1C	ARNT-TACC3 inh 55
Cc1ccc(N2C(=O)NC(=O)/C(=C\C=C\c3ccco3)C2=O)cc1	Glyco luc inh 42 (no result: Vif inh)
